“And” between values parts separate entries of the source, which are not always exact repeats. Equal entries are not always repeated. Results filed as inconclusive are left out. The source made the active and inactive calls. Unless noted, calls come from the whole dose curve. Residues, ends and D or L forms follow the SMILES beside them.
What was measured:
[1] = target: Bile acid receptor (Homo sapiens) (UniProt Q96RI1); test: qHTS assay for small molecule agonists of farnesoid X receptor signaling (AID 588527); conditions: HEK293T FXR-UAS-bla, beta-lactamase ratio, 16 h; stronger effect = higher value;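 note: 0% = vehicle basal and 100% = reference agonist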
Procedure, shortened: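 FXR-UAS-bla HEK293T cells (10% dialyzed FBS) preincubated 5-7 h at 37 C, then compounds at up to 92 uM for 16 h at 37 C. CCF4 beta-lactamase read-out after 2 h RT. Normalized to chenodeoxycholic acid (100 uM) and DMSO; Hill fit gave EC50 and efficacy.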

[2] = target: Peroxisome proliferator-activated receptor delta (Homo sapiens) (UniProt Q03181); test: qHTS assay for small molecule agonists of peroxisome proliferator-activated receptor delta signaling (AID 588534); conditions: HEK293T PPARdelta-UAS-bla, beta-lactamase ratio, 18 h; series mostly up to 76.7 µM;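 note: 0% = DMSO basal wells and 100% = positive control agonist at 10 µM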
Procedure, shortened: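 Agonist-mode beta-lactamase reporter readout (CCF4 dye, 2 h at RT) after 18 h at 37 °C exposure to a titration; Hill-equation fitting gave EC50 and maximal response.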

[3] = target: Glucocorticoid receptor (Homo sapiens) (UniProt P04150); test: qHTS assay for small molecule agonists of glucocorticoid receptor signaling (AID 588532; active = well fitted curve in the direction sought with a large enough effect in the signal ratio, with a control signal flat; the % refers to the signal ratio;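 note: 100% = dexamethasone at 0.1 µM and 0% = DMSO only wells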); conditions: HeLa MMTV-bla, beta-lactamase ratio, agonist, 18 h; stronger effect = higher value; percent of dexamethasone control, DMSO zero
Procedure, shortened: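 Titration series, up to 92 uM, applied to GRE-bla HeLa cells for 18 h at 37 C. Detection by CCF4 FRET substrate after 2 h at RT.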

[4] = target: Glucocorticoid receptor (Homo sapiens) (UniProt P04150); test: qHTS assay for small molecule antagonists of glucocorticoid receptor signaling (AID 588533; active = well fitted inhibition curve with a large enough effect in the signal ratio, with a control signal flat, not every such curve was filed as active; the % refers to the signal ratio;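 note: cells stimulated with 2 nM dexamethasone as agonist; % is set by controls: 0 for no effect and ±100 for the full control effect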); conditions: HeLa MMTV-bla, GRE beta-lactamase ratio, antagonist mode, 18 h; series mostly up to 76.8 µM
Procedure, shortened: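 Antagonist-mode qHTS: compound titrations added to GRE-bla HeLa cells, then dexamethasone 2 nM final; 18 h, 37 C. CCF4 FRET fluorescence normalized to dexamethasone and DMSO; IC50 from Hill fit.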

[5] = qHTS assay for small molecule antagonists of peroxisome proliferator-activated receptor delta signaling (AID 588535; active = well fitted inhibition curve with a large enough effect in the signal ratio, with a control signal flat, not every such curve was filed as active; the % refers to the signal ratio;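 for max response: cells co-treated with a PPAR-delta agonist as stimulator during compound exposure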); conditions: HEK293T PPARd-UAS-bla, beta-lactamase FRET ratio, 18 h; 460 nm channel
Procedure, shortened: (§1)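 Inhibition of PPAR-delta response element-driven beta-lactamase expression is measured in HEK293T cells exposed to a compound titration series for 18 hrs at 37 C. Half-maximal inhibition comes from Hill equation fitting.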

[6] = target: Peroxisome proliferator-activated receptor delta (Homo sapiens) (UniProt Q03181); test: as above; conditions: HEK293T PPARd-UAS-bla, beta-lactamase FRET ratio, 18 h; series mostly up to 76.7 µM
Procedure, shortened: as §1

[7] = target: Peroxisome proliferator-activated receptor gamma (Homo sapiens) (UniProt P37231); test: qHTS assay for small molecule agonists of peroxisome proliferator-activated receptor gamma signaling (AID 588536; active = well fitted curve in the direction sought with a large enough effect in the signal ratio, with a control signal flat, not every such curve was filed as active; the % refers to the signal ratio;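 note: 0% = DMSO basal wells and 100% = rosiglitazone at 2 µM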); conditions: HEK293 PPARg-UAS-bla, beta-lactamase ratio, 16 h, percent of rosiglitazone response, DMSO as zero; series mostly up to 76.7 µM
Procedure, shortened: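 Cells were plated and held 6–6.5 h at 37 C, then compounds were added as a titration series. After a further 16 h, CCF4 dye was loaded for 2 h at room temperature and emission at 460/530 nm recorded.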

Chain of Peroxisome proliferator-activated receptor delta (Homo sapiens) (Q03181 whole entry, looked up): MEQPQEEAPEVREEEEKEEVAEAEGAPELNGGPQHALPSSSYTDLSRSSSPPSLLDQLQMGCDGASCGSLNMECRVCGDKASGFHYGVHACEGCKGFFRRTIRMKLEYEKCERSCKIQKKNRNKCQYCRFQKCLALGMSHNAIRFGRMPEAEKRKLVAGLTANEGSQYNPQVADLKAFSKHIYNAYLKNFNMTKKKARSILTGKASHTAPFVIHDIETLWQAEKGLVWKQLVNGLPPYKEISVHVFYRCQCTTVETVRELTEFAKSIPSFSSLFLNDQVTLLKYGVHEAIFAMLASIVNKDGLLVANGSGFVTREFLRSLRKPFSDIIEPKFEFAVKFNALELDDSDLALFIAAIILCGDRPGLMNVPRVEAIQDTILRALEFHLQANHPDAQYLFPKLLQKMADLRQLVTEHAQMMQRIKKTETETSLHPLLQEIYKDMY
Chain of Glucocorticoid receptor (Homo sapiens) (P04150 whole entry, looked up): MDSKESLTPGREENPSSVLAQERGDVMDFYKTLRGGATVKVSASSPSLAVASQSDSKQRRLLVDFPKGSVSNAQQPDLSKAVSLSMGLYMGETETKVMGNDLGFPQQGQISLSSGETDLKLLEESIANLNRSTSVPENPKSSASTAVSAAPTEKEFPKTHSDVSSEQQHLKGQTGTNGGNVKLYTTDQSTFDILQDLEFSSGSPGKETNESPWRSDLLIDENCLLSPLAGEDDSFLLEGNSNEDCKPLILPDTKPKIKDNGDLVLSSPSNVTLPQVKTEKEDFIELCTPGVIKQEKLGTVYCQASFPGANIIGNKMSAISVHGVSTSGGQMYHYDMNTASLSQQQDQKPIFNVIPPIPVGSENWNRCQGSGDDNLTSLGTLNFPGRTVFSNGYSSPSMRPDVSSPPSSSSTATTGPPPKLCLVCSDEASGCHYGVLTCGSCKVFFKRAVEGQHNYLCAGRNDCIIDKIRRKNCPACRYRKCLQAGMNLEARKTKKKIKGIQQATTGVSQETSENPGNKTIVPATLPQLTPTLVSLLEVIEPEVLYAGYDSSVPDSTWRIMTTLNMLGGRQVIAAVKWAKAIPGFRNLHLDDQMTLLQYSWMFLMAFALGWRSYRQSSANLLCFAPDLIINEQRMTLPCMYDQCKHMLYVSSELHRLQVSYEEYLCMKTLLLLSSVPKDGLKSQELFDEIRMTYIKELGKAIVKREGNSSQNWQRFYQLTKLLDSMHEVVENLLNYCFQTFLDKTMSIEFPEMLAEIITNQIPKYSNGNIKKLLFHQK
Chain of Bile acid receptor (Homo sapiens) (Q96RI1 whole entry, looked up): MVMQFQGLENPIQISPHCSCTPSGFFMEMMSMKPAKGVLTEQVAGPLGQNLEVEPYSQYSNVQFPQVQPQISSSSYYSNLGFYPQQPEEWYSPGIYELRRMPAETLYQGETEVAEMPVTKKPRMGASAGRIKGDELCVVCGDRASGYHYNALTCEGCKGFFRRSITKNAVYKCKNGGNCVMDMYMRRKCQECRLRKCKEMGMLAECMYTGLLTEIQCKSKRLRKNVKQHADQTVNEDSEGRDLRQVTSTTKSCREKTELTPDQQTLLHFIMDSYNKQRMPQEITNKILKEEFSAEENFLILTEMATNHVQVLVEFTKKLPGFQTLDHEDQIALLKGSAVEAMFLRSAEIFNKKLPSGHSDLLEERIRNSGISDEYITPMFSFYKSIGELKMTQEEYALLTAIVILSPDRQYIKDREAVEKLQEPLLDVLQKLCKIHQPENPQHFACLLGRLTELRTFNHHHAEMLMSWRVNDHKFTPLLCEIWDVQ
Chain of Peroxisome proliferator-activated receptor gamma (Homo sapiens) (P37231 whole entry, looked up): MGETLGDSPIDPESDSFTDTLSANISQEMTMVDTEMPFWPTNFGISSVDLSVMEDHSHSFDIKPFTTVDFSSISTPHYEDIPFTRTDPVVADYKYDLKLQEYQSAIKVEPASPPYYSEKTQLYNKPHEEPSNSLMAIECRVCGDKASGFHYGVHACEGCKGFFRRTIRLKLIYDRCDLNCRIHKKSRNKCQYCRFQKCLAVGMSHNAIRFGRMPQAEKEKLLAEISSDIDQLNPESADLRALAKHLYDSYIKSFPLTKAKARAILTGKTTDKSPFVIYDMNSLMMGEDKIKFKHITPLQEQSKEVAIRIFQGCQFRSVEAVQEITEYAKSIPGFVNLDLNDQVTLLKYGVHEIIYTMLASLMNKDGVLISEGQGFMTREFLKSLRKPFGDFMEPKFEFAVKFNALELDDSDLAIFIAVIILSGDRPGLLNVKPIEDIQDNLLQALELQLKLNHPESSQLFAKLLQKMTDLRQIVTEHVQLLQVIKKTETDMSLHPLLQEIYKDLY

SMILES: CC(O)C(=O)O (centres undefined)
- activation [1]: -0.922% (inactive)

SMILES: CN=C(NC#N)NCCSCc1nc[nH]c1C
- activation [1]: 1.62% (inactive)
- outcome [2]: inactive

SMILES: Oc1cccc(O)c1
- activation [1]: -2.84% (inactive)
- outcome [2]: inactive

SMILES: COP(=S)(OC)Oc1ccc(SC)c(C)c1
- activation [3]: -2.46% (inactive) and 5.56% (inactive)
- Potency [4]: inactive
- outcome [2]: inactive
- max response [5]: 3.56%
- outcome [6]: inactive
- outcome [7]: inactive

SMILES: COP(=S)(OC)Oc1cc(Cl)c(Cl)cc1Cl
- activation [3]: -3.3% (inactive)
- Potency [4]: inactive
- outcome [2]: inactive
- max response [5]: 28.8%
- outcome [6]: inactive
- outcome [7]: inactive

SMILES: CC12CCC(CC1)C(C)(C)O2
- activation [1]: -0.483% (inactive)
- outcome [2]: inactive

SMILES: Nc1nc(Cl)nc2c1ncn2[C@H]1C[C@H](O)[C@@H](CO)O1
- activation [1]: -0.12% (inactive)

SMILES: CCOC(=O)c1ccc(O)cc1
- activation [1]: 0.927% (inactive)
- outcome [2]: inactive

SMILES: NCCNCCNCCN
- activation [1]: -3.81% (inactive)
- outcome [2]: inactive

SMILES: CN(C)c1ccc2nc3ccc(=[N+](C)C)cc-3sc2c1
- activation [1]: -2.46% (inactive)

SMILES: CC(O)CN(CCN(CC(C)O)CC(C)O)CC(C)O (centres undefined)
- activation [1]: 0.352% (inactive)
- outcome [2]: inactive

SMILES: c1ccc2sc(SSc3nc4ccccc4s3)nc2c1
- activation [1]: 4.39% (inactive)
- outcome [2]: inactive

SMILES: CC(C)=CCC/C(C)=C/CO
- activation [1]: 0.54% (inactive)

SMILES: Cc1cc(C)nc(NS(=O)(=O)c2ccc(N)cc2)n1
- activation [1]: 1.04% (inactive) and -0.0754% (inactive)

SMILES: CC(=O)Nc1ccccc1
- activation [1]: 3.71% (inactive)
- outcome [2]: inactive

SMILES: CC1(C)C(C=C(Cl)Cl)C1C(=O)OC(C#N)c1cccc(Oc2ccccc2)c1 (centres undefined)
- activation [3]: -2.93% (inactive)
- Potency [4]: inactive

SMILES: O=C1c2ccccc2C(=O)C1C(=O)C(c1ccccc1)c1ccccc1
- activation [1]: -2.98% (inactive)
- activation [3]: -2.9% (inactive)

SMILES: CCCCOC(=O)c1ccc(O)cc1
- activation [1]: 2.27% (inactive)
- outcome [2]: inactive

SMILES: O=c1[nH]c(=O)n([C@H]2C[C@H](O)[C@@H](CO)O2)cc1Br
- activation [1]: -3.6% (inactive)
- outcome [2]: inactive

SMILES: CC(=O)c1ccc(S(=O)(=O)NC(=O)NC2CCCCC2)cc1
- activation [1]: -2.29% (inactive) and -1.81% (inactive)

SMILES: CC(C)(C)CC(C)(C)c1ccc(OCCOCC[N+](C)(C)Cc2ccccc2)cc1
- activation [1]: -1.62% (inactive)

SMILES: Nc1ccc(C(=O)O)cc1
- activation [1]: 2.28% (inactive)
- outcome [2]: inactive

SMILES: NC(=O)c1ccccc1O
- activation [1]: -3.79% (inactive)
- outcome [2]: inactive

SMILES: COC(=O)[C@H](Cc1ccccc1)NC(=O)[C@@H](N)CC(=O)O (H-Asp-Phe-OMe)
- activation [1]: -0.395% (inactive) and 1.51% (inactive)
- outcome [2]: inactive

Source: PubChem BioAssay (NCATS)
